Most compounds without a hit are left out; they make up all but 12% or so of the library.
G9a inh – blocks human histone lysine methyltransferase G9a. G9a H3K9 monomethylation, AlphaScreen, 2 h. Potency, µM (titrated, usually from 102 µM), most hits filed as inhibitors. 8.8% of 350,000 active. AID 504332; also: nearly all actives have a fitted effect of over 75% in size
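G9a (20 nM) was preincubated 15 min with compound, then reacted 2 h at room temperature with 500 nM biotin-H3K9 peptide and 20 µM SAM. Monomethyl-H3K9 detected by AlphaScreen using anti-H3K9me1 antibody.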
JMJD2A Tudor – inhibitors of human JMJD2A Tudor domain; O75164; AlphaScreen JMJD2A-Tudor / H3K4me3 peptide binding; Potency, µM (highest dose often 114 µM), usual class: inhibitors; 4.4% of 390,000 active; also: nearly all actives have a fitted effect of over 50% in size
L3MBTL1 inh – blocks human L3MBTL1 | AID 485360 | AlphaScreen L3MBTL1–H3K9me1 peptide binding | Potency, µM (highest dose often 57.1 µM), hits mostly inhibitors | 0.66% of 230,000 active | Q9Y468; also: nearly all actives have a fitted effect of over 60% in size
Target sequence (Q9Y468 whole entry, looked up): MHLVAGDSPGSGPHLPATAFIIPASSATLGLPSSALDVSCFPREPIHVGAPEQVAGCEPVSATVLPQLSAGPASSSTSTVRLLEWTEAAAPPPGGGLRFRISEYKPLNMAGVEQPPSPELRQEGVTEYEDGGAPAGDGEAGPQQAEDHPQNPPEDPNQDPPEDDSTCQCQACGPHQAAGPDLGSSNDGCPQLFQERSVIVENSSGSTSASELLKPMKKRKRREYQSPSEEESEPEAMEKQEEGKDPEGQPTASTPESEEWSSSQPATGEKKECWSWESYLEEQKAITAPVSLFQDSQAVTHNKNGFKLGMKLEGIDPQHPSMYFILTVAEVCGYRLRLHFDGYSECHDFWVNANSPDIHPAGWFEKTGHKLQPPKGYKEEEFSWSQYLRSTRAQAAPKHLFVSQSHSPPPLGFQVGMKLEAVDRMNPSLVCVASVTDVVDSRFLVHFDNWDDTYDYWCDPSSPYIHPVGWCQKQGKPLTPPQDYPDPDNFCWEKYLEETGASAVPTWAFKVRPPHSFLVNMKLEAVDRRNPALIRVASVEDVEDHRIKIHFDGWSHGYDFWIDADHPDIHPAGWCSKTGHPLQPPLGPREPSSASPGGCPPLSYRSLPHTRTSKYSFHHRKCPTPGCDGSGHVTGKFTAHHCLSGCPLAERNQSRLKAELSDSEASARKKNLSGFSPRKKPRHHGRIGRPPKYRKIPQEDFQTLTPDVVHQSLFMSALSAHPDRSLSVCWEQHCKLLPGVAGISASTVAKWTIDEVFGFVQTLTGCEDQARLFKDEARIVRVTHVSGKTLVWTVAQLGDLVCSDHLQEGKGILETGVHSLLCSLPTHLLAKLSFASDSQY
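L3MBTL1 50 nM + b-AHA-H3(1-15)K9me1 75 nM, 30 min RT; compound added, 30 min RT; streptavidin donor/Ni-chelate acceptor beads 10 ug/mL each final, 30 min RT dark; AlphaScreen read.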
BAZ2B inh – inhibitors of human BAZ2B bromodomain; 4.4% of 360,000 active; Potency, µM (doses to about 114 µM), hits mostly inhibitors; AlphaScreen BAZ2B-H3K14Ac peptide displacement; AID 504333; also: nearly all actives have a fitted effect of over 60% in size
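In this displacement format the biotinylated H3(5-23) peptide acetylated at Lys14 serves as ligand at 50 nM, with BAZ2B at 50 nM in PBS pH 7.4 containing 0.01% Tween-20. Donor and acceptor beads are 10 ug/mL final.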
HP1b binding inh – blocks HP1-beta chromodomain binding to methylated histone tails; 0.56% of 390,000 active; AID 540317; P83916; Potency, µM (doses to about 114 µM), usual class: inhibitors; AlphaScreen HP1-beta / biotin-H3K9me3 peptide binding; also: nearly all actives have a fitted effect of over 70% in size
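HP1-beta protein (50 nM final) preincubated 30 min at room temperature with biotinylated H3(1-18)K9me3 peptide (50 nM) in PBS pH 7.4, 0.01% Tween-20, then compound added for 30 min. AlphaScreen streptavidin donor/nickel chelate acceptor beads (10 ug/mL final), 30 min dark, luminescence read.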
Sfp inh – inhibitors of Bacillus subtilis Sfp phosphopantetheinyl transferase; 3.5% of 310,000 active; Biochemical Sfp PPTase activity, qHTS; Q9F4F7; Potency, µM, most hits filed as inhibitors;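 also: the enzyme is Sfp with the accession as filed and its product quenches rhodamine fluorescence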
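Step 1, compound plus 15 nM Sfp-PPTase, 15 min, room temperature. Step 2, add rhodamine-CoA (5 uM) and BHQ-2-YbbR (12.5 uM). Step 3, read 525/598 nm fluorescence at 0 and 30 min.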
Numbers stand for hits; [ ] = remark or other dose. Calls follow the shape of the dose curve; as a rule, active = well fitted curve in the direction sought with a large enough effect; inconclusive = small, poorly fitted or top-dose-only effect, or another doubt; inactive = no such curve, though single readings can be large; an effect the other way counts as inactive or inconclusive.

CCN1CCN(c2ccc(S(=O)(=O)N3CCOCC3)cc2NC(=O)/C=C/c2cccc(OC)c2OC)CC1 was read as G9a inh 28µM, JMJD2A Tudor inactive, L3MBTL1 inh inactive, BAZ2B inh inactive and HP1b binding inh inactive.
For O=C(NCNC(=O)c1ccccc1)c1ccccc1 the results were G9a inh inactive, JMJD2A Tudor inactive, BAZ2B inh inactive, HP1b binding inh inactive and Sfp inh inactive.
Cc1ccc2c(c1)c1c(n2CC(O)Cn2c(C)nc3ccccc32)/C(=N\O)CCC1 (centres undefined) was read as G9a inh 18µM, JMJD2A Tudor inconclusive, L3MBTL1 inh inactive, BAZ2B inh inconclusive, HP1b binding inh inactive and Sfp inh inactive.
`O=C(NC(=S)Nc1ccccc1[N+](=O)[O-])c1ccco1` gave G9a inh inconclusive, JMJD2A Tudor inactive, BAZ2B inh inactive, HP1b binding inh inactive and Sfp inh 56.2µM.
CC1CCN(c2oc(-c3ccc(COc4ccc(Cl)cc4)o3)nc2C#N)CC1 was read as G9a inh inconclusive, JMJD2A Tudor inconclusive, BAZ2B inh inconclusive and HP1b binding inh inactive.
COc1ccc(CCNC(=O)Cn2c(=O)c3cccn3c3ccccc32)cc1OC was read as G9a inh inactive, JMJD2A Tudor inactive, BAZ2B inh inactive and HP1b binding inh inactive.
For COc1ccc(/C(O)=C/C(=O)C(=O)Nc2c(C)n(C)n(-c3ccccc3)c2=O)cc1 the results were G9a inh inconclusive, JMJD2A Tudor 22µM, L3MBTL1 inh inactive, BAZ2B inh inconclusive, HP1b binding inh inactive and Sfp inh inactive.
Screening Cc1cc(C(=O)NNC(=O)/C=C/c2ccco2)c(C)o1 returned G9a inh 22µM, JMJD2A Tudor 45µM, L3MBTL1 inh 7.9µM, BAZ2B inh inconclusive and HP1b binding inh inconclusive.
Screening CCOC(=O)c1ccc(N2C(=O)CC(N(C)CCc3ccc(OC)c(OC)c3)C2=O)cc1 (centres undefined) returned G9a inh 14µM, JMJD2A Tudor inactive, L3MBTL1 inh inactive, BAZ2B inh inactive, HP1b binding inh inactive and Sfp inh inactive.
`CCc1cccc(CC)c1NC(=O)C1CC(=O)N(c2ccc3c(c2)OCCO3)C1` (centres undefined) gave G9a inh inactive, JMJD2A Tudor inactive, BAZ2B inh inactive, HP1b binding inh inactive and Sfp inh inactive.
`Fc1ccccc1-n1c(-c2ccc3ccccc3n2)n[nH]c1=S` gave G9a inh inactive, JMJD2A Tudor inactive, L3MBTL1 inh inactive, BAZ2B inh inconclusive, HP1b binding inh inactive and Sfp inh inactive.
Screening C[C@H](C(=O)O)c1cccc(Oc2ccccc2)c1 returned G9a inh inactive[21.5 µM] and Sfp inh inactive.
O=c1c(N2CCN(c3cccc(Cl)c3)CC2)csc2ccccc12 was read as G9a inh inconclusive, JMJD2A Tudor 39.8µM, BAZ2B inh inconclusive and HP1b binding inh inactive.
`CCOC(=O)N1CCN(C(=O)COc2ccc(S(=O)(=O)NC(C)C)cc2)CC1` gave G9a inh 45µM, JMJD2A Tudor inactive, L3MBTL1 inh inactive, BAZ2B inh inactive, HP1b binding inh inactive and Sfp inh inactive.
For O=C(c1coc(=O)c(Br)c1)N1CCCc2ccccc21 the results were G9a inh 18µM, JMJD2A Tudor 40µM, L3MBTL1 inh inconclusive, BAZ2B inh 22µM, HP1b binding inh inactive and Sfp inh 79µM.
Screening O=C(Nc1nc(-c2ccc(Br)cc2)cs1)c1cccnc1 returned G9a inh inactive, JMJD2A Tudor inactive, L3MBTL1 inh inactive, BAZ2B inh inactive, HP1b binding inh inactive and Sfp inh inactive.
For CCCCn1c(=O)c(-[n+]2ccccc2)c([O-])c2ccccc21 the results were G9a inh 8.91µM, JMJD2A Tudor inactive, BAZ2B inh inconclusive, HP1b binding inh inactive and Sfp inh 14.1µM.
CCOC(=O)CSc1nc2ccc(NC(=O)c3ccc(F)cc3)cc2s1 was read as G9a inh inactive, JMJD2A Tudor inactive, BAZ2B inh inconclusive and HP1b binding inh inactive.
For COc1cc2c(C(=O)N(C)c3cc(Cl)ccc3OC)cn(CC(C)C)c(=O)c2cc1OC the results were G9a inh inactive, JMJD2A Tudor inactive, BAZ2B inh inactive and HP1b binding inh inactive.
For Cc1ccc(NC(=S)NNC(=S)NC2CCCCC2)cc1 the results were G9a inh inconclusive, JMJD2A Tudor inconclusive, BAZ2B inh inactive, HP1b binding inh inactive and Sfp inh 40µM.
Screening CCOC(=O)c1ccccc1NC(=O)CSc1ccc(-c2sc(-c3ccccc3)nc2C)nn1 returned G9a inh inactive, JMJD2A Tudor inactive, BAZ2B inh inactive and HP1b binding inh inactive.
O=C1C2=C(NC(=S)NC2c2ccc(Cl)cc2)NC(c2ccc(Cl)cc2)N1c1ccc(Cl)cc1 (centres undefined) was read as G9a inh 50µM, JMJD2A Tudor inconclusive, L3MBTL1 inh inactive, BAZ2B inh inconclusive, HP1b binding inh inactive and Sfp inh inconclusive.
COc1cc(/C=C(\C#N)C(=O)N2CCc3ccccc32)ccc1O was read as G9a inh 28µM, JMJD2A Tudor inconclusive, BAZ2B inh inconclusive, HP1b binding inh inactive and Sfp inh inactive.
For O=C(Nc1ccc2oc(=O)ccc2c1)c1ccc(-c2ccc(Cl)cc2)o1 the results were G9a inh inactive, JMJD2A Tudor inactive, L3MBTL1 inh inactive, BAZ2B inh inactive, HP1b binding inh inactive and Sfp inh inactive.
For CCn1c2ccccc2c2cc(/C=N/n3cn[nH]c3=S)ccc21 the results were G9a inh inactive[0.501 µM], JMJD2A Tudor 18µM, L3MBTL1 inh inactive, BAZ2B inh inconclusive, HP1b binding inh inactive and Sfp inh inactive.
For Cc1[nH]c(=O)[nH]c(=O)c1N1CCOCC1 the results were JMJD2A Tudor inactive[11.4 µM], BAZ2B inh inactive, HP1b binding inh inactive and Sfp inh inactive.
For CCCCCC1=C2CNC(CCC)(C(=O)OC)C=C2C(C)C1=O (centres undefined) the results were Sfp inh inactive.
Screening COc1cc2c(cc1OC)-c1n[nH]c(=S)n1C(C)(C)C2 returned G9a inh 4µM, JMJD2A Tudor 40µM, BAZ2B inh inactive, HP1b binding inh inactive and Sfp inh inactive.
`Cc1ccc(S(=O)(=O)N/N=C/c2cccc3nccnc23)cc1` gave JMJD2A Tudor inactive, L3MBTL1 inh inactive, BAZ2B inh inactive, HP1b binding inh inactive and Sfp inh inactive.

Screening results from PubChem BioAssay.
